Screening data from PubChem.
Hits are enriched below; roughly 19% of the tested compounds scored in any of these assays.
VP16 counter = VP16 counterscreen qHTS for inhibitors of ROR gamma transcriptional activity | Drosophila S2 Gal4-VP16 UAS-luciferase, luminescence, 20 h | Potency, µM (series often up to 53.6 µM), inactives show at the highest dose activity, negative = inhibition, hits mostly inhibitors | 3.5% of 310,000 active | AID 2546, 2010;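 note: Gal4-VP16 expression switched on by copper sulfate through the metallothionein promoter; nearly all actives have a fitted effect of over 50% in size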
DT40 TDP1 no CPT = qHTS for Inhibitors of human tyrosyl-DNA phosphodiesterase 1 (TDP1): qHTS in cells in absence of CPT; DT40 Tdp1-/- hTDP1 cells, no CPT, ATP luminescence, 48 h; Potency, µM (highest dose often 46.2 µM), for inactives: top-dose activity change, negative = growth inhibition, hits mostly inhibitors; AID 686978, 2013; 15% of 420,000 active; note: nearly all actives have a fitted effect of over 55% in size
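Seeded 400 DT40-hTDP1 cells/well (vehicle DMSO, no 20 nM CPT); pinned compounds; ≥48 hr at 37 °C; CellTiter-Glo luminescence as viability measure.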
TDP1 inh = qHTS Assay for Inhibitors of Tyrosyl-DNA Phosphodiesterase (TDP1). AID 485290, 2010. 0.28% of 350,000 active. recombinant TDP1, AlphaScreen DNA substrate cleavage. Potency, µM (titrated, usually from 130 µM), inactives show at the highest dose activity change, negative = inhibition, actives largely listed as inhibitors; note: nearly all actives have a fitted effect of over 40% in size
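Signal: AlphaScreen proximity between streptavidin donor and anti-FITC acceptor beads on intact substrate. Reaction: Tdp1 1 nM, substrate 15 nM final, 5 min RT after 15 min compound preincubation.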
RORg inh = qHTS for inhibitors of ROR gamma transcriptional activity; Nuclear receptor ROR-gamma (Mus musculus), P51450; Drosophila S2 Gal4-RORgamma UAS-luciferase reporter, 20 h; Potency, µM (titrated, usually from 53.6 µM), for inactives: at the top dose activity change, negative = inhibition, usual class: inhibitors; 5.4% of 310,000 active; note: nearly all actives have a fitted effect of over 60% in size
Target sequence (P51450 whole entry, looked up, the tested form may be a part): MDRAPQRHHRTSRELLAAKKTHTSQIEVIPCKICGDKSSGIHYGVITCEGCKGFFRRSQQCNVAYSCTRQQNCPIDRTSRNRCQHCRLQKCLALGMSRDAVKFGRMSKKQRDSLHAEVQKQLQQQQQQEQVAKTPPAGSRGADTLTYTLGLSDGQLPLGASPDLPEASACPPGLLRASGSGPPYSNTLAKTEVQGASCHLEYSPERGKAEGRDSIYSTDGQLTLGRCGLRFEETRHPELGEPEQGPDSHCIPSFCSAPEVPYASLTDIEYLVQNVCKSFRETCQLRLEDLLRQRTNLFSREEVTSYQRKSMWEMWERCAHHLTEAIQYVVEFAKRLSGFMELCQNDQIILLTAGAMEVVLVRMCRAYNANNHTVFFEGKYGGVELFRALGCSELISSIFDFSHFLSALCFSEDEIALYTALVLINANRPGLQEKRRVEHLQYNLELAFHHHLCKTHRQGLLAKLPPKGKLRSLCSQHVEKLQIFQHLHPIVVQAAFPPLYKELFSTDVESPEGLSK
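Using a luciferase readout, inhibitors were identified by reduced reporter activity in Drosophila cells coexpressing a copper-inducible Gal4–ROR gamma fusion and UAS-driven Photinus luciferase, incubated 20 hr after 700 uM copper sulfate.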
DT40 TDP1 CPT = qHTS for Inhibitors of human tyrosyl-DNA phosphodiesterase 1 (TDP1): qHTS in cells in presence of CPT; chicken DT40 Tdp1-/-;hTDP1 cells + 20 nM CPT, ATP luminescence, 48 h; 12% of 420,000 active; Potency, µM (highest dose often 46.2 µM), without a hit: at the highest dose activity change, negative = growth inhibition, usual class: inhibitors; note: nearly all actives have a fitted effect of over 55% in size
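Chicken DT40 Tdp1-/- cells stably complemented with human TDP1 were seeded at 400 cells/well in medium containing 20 nM camptothecin, exposed to pin-transferred compounds, and grown at 37 °C for at least 48 hr. Viability was read as ATP luminescence.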
Numbers without * were called inactive; ? = inconclusive; / = not tested or not shown. Calls come from the whole dose curve; as a rule, active = well fitted curve in the direction sought with a large enough effect; inconclusive = small, poorly fitted or top-dose-only effect, or another doubt; inactive = no such curve, though single readings can be large; an effect the other way counts as inactive or inconclusive. % is set by controls: 0 for no effect and ±100 for the full control effect; potency is the fitted concentration of half-maximal effect.

SMILES | VP16 counter | DT40 TDP1 no CPT | TDP1 inh | RORg inh | DT40 TDP1 CPT
O=C(CC1N=C2c3ccccc3N=C(SCc3ccc(Cl)cc3)N2C1=O)NCc1cccs1 (centres undefined) | / | -19.0% | 4.4% | / | -28.8%
CCOc1cc(-c2sc(Nc3ccc(CC)cc3)n[n+]2-c2ccccc2)ccc1OC | / | 18.4µM* | 2.4% | / | 16.4µM*
Oc1ccc(/C=N/Nc2ccc(C(F)(F)F)cn2)c(O)c1 | -27.2% | / | / | ? | /
O=C(Nc1cccc(-c2cccc(Cl)c2)c1)C1CCN(Cc2nccs2)CC1 | / | 5.8µM* | / | / | 9.2µM*
NC(=O)c1ccc(NS(=O)(=O)c2ccc3ccccc3c2)cc1 | -15.1% | -19.9% | / | 20.9% | -6.5%
Cc1ccc(NC(=O)CSc2nnc(-c3n[nH]c4ccccc34)n2-c2ccccc2)c(C)c1 | -10.4% | ? | 0.0% | ? | 14.6µM*
CN(/N=C/c1cccc(Br)c1)C1=NS(=O)(=O)c2ccccc21 | -3.1% | 23.1µM* | / | 17.3% | ?
CC(=O)CCc1oc2ccc(C)cc2c1-c1ccc(C)o1 | -1.4% | 14.6µM* | 2.4% | 15.1% | 11.6µM*
Cc1ccc(S[C@@H](CCN2CC[C@H](C(C)(C)C)CCC2=O)c2ccccc2)cc1 | 10µM* | ? | / | -4.3% | ?
CCN(CC)c1ccc(/C=C/C(=O)c2cccnc2)cc1 | -5.1% | 20.6µM* | 5.1% | 6.4% | ?
O=C(N/N=C/c1ccc(Sc2nc3ccccc3[nH]2)o1)c1ccncc1 | 0.2% | ? | 7.6% | 0.3% | ?
O=C(NCCCN1CCCC1=O)c1ccc(OC(F)(F)F)cc1 | -5.8% | 5.4% | -3.5% | 11.3% | 11.9%
Oc1ccc(Br)cc1CNc1cnc2ccccc2c1 | -7.6% | ? | 4.2% | ? | ?
CCOc1ccccc1NC(=O)Cn1c(=O)n(-c2ccc(F)cc2)c(=O)c2sc3ccccc3c21 | / | ? | 1.3% | / | 1.5%
O=C(c1ccc(-c2ccccc2Cl)s1)N1CCOCC1 | / | -28.4% | / | / | -24.1%
COc1ccccc1-c1cnc(C(O)c2ccc(C)cc2C)[nH]1 (centres undefined) | / | ? | / | / | -27.8%
Cc1cc(C)c(C)c(S(=O)(=O)N2CCN(C(=O)c3cc(=O)[nH]c4ccccc34)CC2)c1C | 5.3% | 13µM* | 1.0% | ? | ?
CCCCNc1nc2c(c(=O)n(Cc3ccc(Cl)cc3)c(=O)n2C)n1C | / | 16.4µM* | 7.4% | / | 20.6µM*
O=C(CSc1nc2c(c(=O)[nH]1)CCC2)Nc1cc(C(F)(F)F)ccc1Cl | / | -23.7% | 2.9% | / | 2.2%
COc1cc(/C=C2/C(=N)N3C=CSC3=NC2=O)ccc1OCCCOc1c(C)cccc1C | ? | ? | 7.4% | 11.2µM* | -26.6%
O=C(NCC1CCCO1)c1ccccc1OCc1ccc(Cl)cc1 (centres undefined) | / | ? | 1.1% | / | ?
O=C(Nc1ccc2[nH]c(=O)[nH]c2c1)c1ccc(Br)o1 | -6.5% | -10.9% | 3.1% | 43.3% | 3.9%
C[C@H]1CCC(=O)N(CCSc2ccc(Br)cc2)CC1 | / | 17.8µM* | -5.3% | / | 15.8µM*
C[C@H]1CN([C@@H](C)CO)C(=O)CCCn2nncc2CO[C@@H]1CN(C)C(=O)Nc1cccc2ccccc12 | / | 0.7% | / | / | 9.2%
CN(C)c1ccc(NC(=O)c2cnsn2)cc1 | 10µM* | -29.6% | -2.4% | 10µM* | -5.0%
SMILES | VP16 counter | DT40 TDP1 no CPT | TDP1 inh | RORg inh | DT40 TDP1 CPT
Cc1ccc(-c2csc3ncnc(NCCC(=O)O)c23)cc1 | -2.4% | -9.3% | / | 25.0% | 23.2%
C/C=C(\C)C(=O)NNC(=O)c1sc(-c2ccccc2)nc1C | -12.6% | -12.1% | 5.1% | -8.0% | 2.0%
O=C(O)c1ccc(NC(=O)c2cccc(S(=O)(=O)Nc3ccc(C(=O)O)cc3)c2)cc1 | -21.4% | -0.8% | / | -7.7% | 8.1%
O=C(Nc1ccccn1)c1cccc(S(=O)(=O)N2CCOCC2)c1 | 5.9% | -21.5% | 2.1% | 12.1% | -22.5%
CC(=O)Nc1ccc(-c2ccnc3c2CC(C(=O)NCc2cccc(Cl)c2)O3)cc1 (centres undefined) | / | 2.31µM* | / | / | 3.66µM*
CC(=NCCc1c(C)[nH]c2ccc(OC(F)(F)F)cc12)C1=C(O)CC(c2ccccc2)CC1=O (centres undefined) | 7.9% | 3.26µM* | 3.8% | 0.6% | 4.61µM*
OCCCc1nc2n(n1)C(c1ccccc1)C=C(c1ccc(F)cc1)N2 (centres undefined) | 0.3% | -11.1% | -7.3% | 25.8% | -12.7%
O=C(COC(=O)/C=C/c1ccccc1)Nc1cccc(Oc2ccccc2)c1 | ? | -23.3% | -2.7% | 23.5% | 18.0%
Cc1occc1C(=O)Nc1cccc(-c2nc(CNC(=O)c3ccc(N4CCCCC4)cc3)c(C)o2)c1 | / | 18.4µM* | / | / | ?
CCC(C)NC(=O)c1sc2ncccc2c1-n1c(C)ccc1C (centres undefined) | / | 25.9µM* | 4.1% | / | 20.6µM*
CCOC(=O)c1cccc(NC(=O)c2cccs2)c1 | 3.2% | 14.6µM* | -2.0% | ? | 23.1µM*
Cc1ccc(-c2ccc(=O)n(CC(=O)Nc3cccc(C#N)c3)n2)cc1 | / | -12.6% | 4.7% | / | 16.7%
COc1ccc(Nc2c(CCc3ccccc3)nc3nc(C)cc(C)n23)cc1 | / | 13µM* | / | / | 18.4µM*
Cc1ccc(-n2c(-c3ccncc3)n[nH]c2=S)cc1C | 3.5% | 16.2% | -4.3% | 26.4% | -2.6%
CCC(C)Sc1ccc(-c2nc3cnccn3c2NC2CCCCC2)cc1 (centres undefined) | / | 16.4µM* | -12.0% | / | ?
Cc1cc(C)cc(NC(=O)C(=O)NCC(c2cccnc2)N2CCOCC2)c1 (centres undefined) | / | -24.9% | 3.9% | / | -0.7%
Clc1ccc(CSc2ncnc3nc[nH]c23)cc1 | 16.4% | 23.1µM* | 4.2% | 16.1% | ?
O=C1CC(c2ccsc2)Sc2ccccc2N1 (centres undefined) | 3.8% | -25.0% | 5.1% | 6.5% | 0.4%
